Source: PubChem (National Center for Advancing Translational Sciences (NCATS))
The entries come from a sample that favours hits as a whole.
TbPYK inhibitor: blocks Trypanosoma brucei pyruvate kinase; TbPYK enzyme, Kinase-Glo Plus ATP luminescence, 45 min; Potency, µM (series often up to 76.8 µM), inactives show at the highest dose activity, negative = inhibition, usual class: inhibitors; actives 0.12% (n = 410,000); AID 624173; further: potency means the concentration at half of the fitted maximal effect; on the % scale 0 is the no-effect control and ±100 the full control effect; nearly all actives have a fitted effect of over 50% in size
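In this concentration-response screen, enzyme-free wells defined baseline while DMSO plates tracked drift. Each reaction combined TbPYK, substrate, compound and 130 uM ADP for 45 min at room temperature. Kinase-Glo Plus luminescence gave the signal.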
Shiga toxin inh: blocks Shiga toxin action in Vero cells; Vero cells, Shiga toxin protein synthesis inhibition reporter; inhibition, % at 38.7 µM; actives 9.2% (n = 290,000); AID 2315; in the data active means inhibition mostly above about 28%, no sharp cut-off; inactive means mostly below about 43%; further: 0% is about no effect
FBPA Giardia inh: inhibitors of Giardia lamblia fructose-1,6-bisphosphate aldolase; actives 0.71% (n = 290,000); Potency, µM (top dose mostly 59.6 µM), without a hit: at the top dose activity, negative = inhibition, most hits filed as inhibitors; purified Giardia FBPA; A8B2U2; further: potency means the concentration at half of the fitted maximal effect; on the % scale 0 is the no-effect control and ±100 the full control effect; nearly all actives have a fitted effect of over 55% in size
Target sequence (A8B2U2 whole entry, looked up): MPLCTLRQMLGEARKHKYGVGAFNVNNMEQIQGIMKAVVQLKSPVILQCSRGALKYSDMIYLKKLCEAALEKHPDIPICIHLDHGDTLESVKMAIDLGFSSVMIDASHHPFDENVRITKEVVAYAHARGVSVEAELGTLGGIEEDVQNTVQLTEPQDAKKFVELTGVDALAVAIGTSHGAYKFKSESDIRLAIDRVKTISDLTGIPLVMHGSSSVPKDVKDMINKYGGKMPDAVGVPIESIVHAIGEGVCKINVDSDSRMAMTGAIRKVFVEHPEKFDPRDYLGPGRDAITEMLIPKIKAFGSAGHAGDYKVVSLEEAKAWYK
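Giardia FBPA (40 nM reagent) was preincubated 10 min at RT with compound (up to 57.5 uM final), then substrate plus GAPDH/TPI/NAD/arsenate coupling system with diaphorase/resazurin was added; resorufin fluorescence (525/598 nm) was read after 20 min.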
Sm TGR block: S. mansoni TGR enzyme inhibition; Potency, µM (doses to about 114 µM), inactives show top-dose activity change, negative = inhibition, usual class: inhibitors; purified TGR, DTNB reduction, TNB absorbance 405 nm; actives 3% (n = 360,000); Q962Y6; further: potency means the concentration at half of the fitted maximal effect; on the % scale 0 is the no-effect control and ±100 the full control effect; nearly all actives have a fitted effect of over 60% in size
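First, TGR (20 nM dispensed) and NADPH were mixed with compound. Second, a 15 min room-temperature incubation followed. Third, further NADPH and then DTNB were added to start the reaction. Finally, TNB absorbance was monitored kinetically.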
CHX counter: counter-screen hit for Shiga toxin inhibitors, cycloheximide; actives 12% (n = 300,000); cell reporter, cycloheximide protein synthesis inhibition counterscreen; max response, %; AID 2314; in the data active means max response mostly above about 13%, no sharp cut-off; inactive means mostly below about 14%; further: read at 38.3 µM for the half of the compounds with a filed dose; 0% is about no effect
LmPK inhibitor: inhibitors of Leishmania mexicana pyruvate kinase | AID 1721 | Potency, µM (doses to about 57.5 µM), for inactives: at the top dose activity change, negative = inhibition, most hits filed as inhibitors | actives 0.37% (n = 290,000) | Q27686 | purified LmPK, Kinase-Glo ATP luminescence, 1 h; further: potency means the concentration at half of the fitted maximal effect; on the % scale 0 is the no-effect control and ±100 the full control effect
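Screened at intermediate enzyme activity to detect both inhibitors and activators: LmPK at 0.1 nM, with a 0.5 nM enzyme column as activation reference. PEP 0.5 mM, ADP 0.1 mM; ATP detected by luminescence after 1 h.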
* = called active by the depositor; ? = inconclusive; · = no result given; [ ] = dose if it differs, or a comment. Unless noted, the call rests on the fitted dose curve; in most records, active means well fitted curve in the direction sought with a large enough effect; inconclusive means small, poorly fitted or top-dose-only effect, or another doubt; inactive means no such curve, though single readings can be large; an effect the other way counts as inactive or inconclusive.

SMILES | TbPYK inhibitor | Shiga toxin inh | FBPA Giardia inh | Sm TGR block | CHX counter | LmPK inhibitor
COc1ccc(C2/C(=C(\O)c3ccc4c(c3)OCCO4)C(=O)C(=O)N2CCCn2ccnc2)cc1 (stereo not drawn) | 3% | 28 | · | -16% | 18 | 0%
O=C(CCC1CCCC1)Nc1ccon1 | 3% | -2 | 0% | -4% | 7 | -1%
Cc1ccc(CN(C)C(=O)c2cc(COc3ccc(F)cc3Cl)on2)o1 | ? | 50* | -8% | 25µM* | 31* | 3%
COc1ccc(/C=C2\CC/C(=C\c3ccc(OC)cc3OC)C2=O)c(OC)c1 | -7% | 60* | -13% | 3% | 26* | 1%
CCOc1ccc(-c2nnc(SCC(=O)NCc3ccccc3Cl)o2)cc1 | 2% | · | · | 20µM* | · | ·
O=C(CN(c1ccccc1)S(=O)(=O)c1ccc(F)cc1)NCc1cccs1 | 0% | · | · | 7% | · | ·
Cc1cccc(NC(=O)c2cnn(-c3ccccc3)c2-n2cccc2)c1C | -2% | · | · | -2% | · | ·
CCOc1ccc(C(=O)c2nc3c(n2O)CCCC3)cc1 | 0% | 30 | -8% | 0% | 23* | 0%
Cc1ccc(-n2nc3ccc(N)cc3n2)cc1Cl | 5% | 67* | -12% | -17% | 32* | 4%
Nc1ncnc(Nc2cc(Cl)cc(Cl)c2)c1[N+](=O)[O-] | -6% | -8 | 4% | 5% | -2 | -3%
COc1cccc(C(=O)Nc2ccc(C(F)(F)F)n(C)c2=O)c1 | -11% | 50* | -2% | 4% | 35* | ?
CC1(C)CC(NC(=O)c2cccc(S(=O)(=O)N(Cc3ccccc3)c3ccccc3)c2)CC(C)(C)N1 | 3% | · | · | 0% | · | ·
COc1ccc(NC(=O)C2=C(C)Nc3nc(SCc4ccc(C)cc4C)nn3C2c2cccc(OC)c2OC)cc1 (stereo not drawn) | -3% | · | · | 4% | · | ·
O=C(CN1CCCCCC1)Nc1ccc(Cl)cn1 | -10% | 19 | 5% | 40µM* | 10 | -1%
CC(C)CCNC(=O)/C=C/c1ccc(Br)cc1 | -2% | 100* | -14% | -10% | 37* | -3%
O=C(Nc1nc(-c2cccs2)cs1)c1cc2ccccc2oc1=O | · | 8 | 2% | 0% | 1 | 2%
O=C(NC(N1CCCCCC1)C(Cl)(Cl)Cl)c1ccccc1Cl (stereo not drawn) | 2% | -4 | -4% | ? | -1 | 0%
CN(C)C(=O)O/N=C(\N)COc1ccc(C(C)(C)C)cc1 | 4% | 31 | 4% | 6% | 30* | -3%
COc1ccc(-n2cc(C(=O)Nc3ccccc3C#N)c3ccccc3c2=O)cc1 | -1% | · | · | 1% | · | ·
Cc1ccc2c(c1)/C(=N/OC(=O)c1ccc(F)cc1)CCS2 | 0% | 15 | 0% | 5% | -6 | 1%
O=C(Nc1ccc2nsnc2c1)C1CC1 | -20% | 15 | -30% | 6% | 12 | 10%
CC(C)OC(=O)c1c(NC(=O)c2cccc(C(F)(F)F)c2)sc2c1CCCC2 | 0% | · | · | 3% | · | ·
CCCCCCSc1nc(O)c(C2OC(=O)c3c2ccc(OC)c3OC)c(=O)n1-c1ccccc1 (stereo not drawn) | -20% | -10 | 30% | 13µM* | -3 | 2%
CC(C)N1C(=O)CC2(CC[N+](C)(CCOC(=O)C(c3ccccc3)c3ccccc3)CC2)C1=O (stereo not drawn) | 8% | 14 | ? | 50µM* | 8 | 17%
CC(=O)Nc1ccc(NC(=O)C(NC(=O)C2CCC(C)CC2)C(C)C)cc1 (stereo not drawn) | -9% | · | · | -1% | · | ·
SMILES | TbPYK inhibitor | Shiga toxin inh | FBPA Giardia inh | Sm TGR block | CHX counter | LmPK inhibitor
Nc1nc(CSc2nc3ccccc3[nH]2)cs1 | 1% | 47* | -17% | ? | 25* | -8%
CCOc1ccc(NC(=O)CCS(=O)(=O)c2ccc(C)cc2)cc1 | -18% | -17 | 1% | -16% | 2 | 0%
O=C(NCc1ccc(Cl)cc1)C(=O)NCC(c1cccnc1)N1CCN(c2ccccc2)CC1 (stereo not drawn) | -2% | · | · | -1% | · | ·
CCOC(=O)N/N=C1/C[C@@H](O)[C@@H](O)[C@@H]2[C@@H]3C(=O)N(C[C@@H]4CCCO4)C(=O)[C@H]3CC[C@@H]12 | · | · | -2%[12.9 µM] | · | · | ·
Cc1cc(C)nc(NC(=O)/C=C/c2cccs2)c1 | -9% | 108 | 0% | 3% | 19 | -10%
COc1cc(/C=C/C(=O)c2ccc(O)cc2)ccc1OCC#N | -3% | 85* | 7% | -18% | 71* | 5%
CCc1cccc(NC(=O)c2ccc(Br)o2)c1 | 2% | 105* | -10% | -17% | 23* | -5%
Cc1nn(-c2ccccc2)c(N)c1C(O)(CSc1nccn1C)C(F)(F)F (stereo not drawn) | -1% | -8 | -3% | -26% | -2 | 4%
O=C(NCc1ccccc1)c1ccc(CS(=O)(=O)c2c(Cl)cccc2Cl)o1 | 3% | · | · | -4% | · | ·
Cc1ccc(C(=O)N/N=C\c2ccc3c(c2)OCO3)cn1 | -14% | 28 | 6% | -5% | 17 | 0%
Cc1cccc(-c2nnc(NC(=O)c3ccco3)s2)c1 | -4% | 22 | · | -23% | 21* | -8%
CCc1cc2c(=O)n(C(C)C(=O)OC3CCCCC3)cnc2s1 (stereo not drawn) | -9% | 37* | 3% | 3% | 41* | -12%
COc1ccc(Cl)cc1-c1n[nH]c(=S)n1C1CCCCC1 | ? | -22 | 9% | 0% | -3 | 7.1µM*
CC(=O)N(C)c1ccc(NC(=O)/C=C/c2ccccc2Cl)cc1 | -2% | 41* | 1% | 17% | 80* | 1%
CC(=O)Nc1ccc(Nc2ncnc3c2cnn3C)cc1 | -1% | · | · | 9% | · | ·
COc1cc(CN2CCCCCC2)cc(OC)c1 | 5% | -14 | -26% | 100µM* | -3 | 2%
CCOc1ccc(CN2CCC(C(=O)Nc3cccc(-c4ccn[nH]4)c3)CC2)cc1Cl | 5% | 43* | · | 0% | 24* | 4%
CCOC(=O)c1ccc(NC(=O)CN2C(=O)CSC(C)C2=O)cc1 (stereo not drawn) | -6% | 17 | 7% | -4% | 13* | -1%
COc1ccc(NC(=O)CSc2nc3ccccc3n2CC(=O)N(C)C2CCCCC2)cc1 | 6% | · | · | 4% | · | ·
COc1cc(C(C)=O)ccc1Oc1ccc(S(=O)(=O)N2CCOCC2)cn1 | 8% | · | · | 0% | · | ·
O=C(COc1ccc(Cl)cc1Cl)Nc1cccnc1 | 3% | 86* | 8% | -1% | 45* | 0%
Cc1nonc1C(=O)N/N=C/c1ccc(O)c(O)c1 | ? | 99* | ? | 6% | 42* | 13µM*
CC(C)(C)[C@@H]1C=C(C(=O)NCc2ccccc2)O[C@H](OCc2ccc(CO)cc2)C1 | 5% | -10 | ? | -20% | 2 | 5%
CC(C)(C)c1csc(NC(=O)Cc2cccs2)n1 | -3% | 61* | -15% | -16% | 33* | 0%
